The results in this text go back to ChEMBL document CHEMBL3988442, “University of Dundee, Small-Polar-MMV Screening Library” (2021).

Each structure is given as a SMILES string.

In the assay the target is AMP-activated protein kinase, AMPK (Homo sapiens) (UniProt P54646+O43741+P54619+Q9UGJ0+Q9Y478+Q13131+Q9UGI9). The experiment in a line: AMP-dependent Kinase enzyme assay. An in vitro enzyme assay that detects ADP turnover that is directly proportional to AMPK activity. This uses naive AMPK that is activated during the assay with MK-8722. Conditions: 30 µM. It is filed as functional. The arrangement: scale not given: direction of the effect not stated beside the values.
With `CCC(NC(=O)c1cnc(N(C)C)nc1C)c1ccc(S(C)(=O)=O)cc1` (stereo not given), the Percent Effect is -4.95%.

Turning to `O=C(C1CCCCN1Cc1nccn1CC(F)(F)F)N1CCCC1` (stereo not given), the Percent Effect is -9.13%.

Regarding `CN1CC2(CCCN(CCOCc3ccccc3)C2)OC1=O` (stereo not given), the Percent Effect is -1.54%.

With `Cc1nc(C(NC(=O)CN(C)C(C)C)c2ccccc2F)no1` (stereo not given), the Percent Effect was -4.35%.

On to `CCOC(=O)c1ccc(S(=O)(=O)NCC(CC)N2CCCC2)cc1` (stereo not given), for which the Percent Effect is -6.04%.

For the compound `CC1CCCCN1C(=O)COc1nc(Cc2ccc(F)cc2)no1` (stereo not given), the Percent Effect came out at 2.51%.

Take `CC(C)Cc1nc(C[S+]([O-])CC(=O)NCc2ccccc2)no1` (stereo not given): the Percent Effect was determined as 0.747%.

Consider `N#CCCn1cnc2c(Br)cccc2c1=O`, for which the Percent Effect was -5.95%.

As to `COc1ncccc1N(C)C(=O)Cn1cc(-c2ccccc2)nn1`, the Percent Effect is -1.29%.

`COC(=O)c1ccc(Cn2cnc(C#N)n2)cc1`: the Percent Effect came out at 1.34%.

Regarding `Cc1nc(CNC(=O)Nc2cc(F)ccc2N2CCN(C)CC2)no1`, the Percent Effect was determined as 13.3%.

For the compound `CN1CCN(CCOc2ccc(NC(=O)c3cnc[nH]3)cc2)CC1`, the Percent Effect came out at 0.519%.

Consider `COc1ccc(CC2(CO)CCN(c3cc(C#N)ccn3)CC2)cc1`, for which the Percent Effect came to 112%.

`CO[C@@H]1c2ccccc2C2(CCN(C(=O)CNC(=O)C(C)C)CC2)[C@H]1O`: the Percent Effect turned out to be 13.3%.

`CC(c1ccon1)N(C)S(=O)(=O)NCc1ccccc1` (stereo not given): the Percent Effect was 2.51%.

Consider `O=C(c1nnn(-c2ccc(Cl)cc2)n1)N(CCO)Cc1ccccc1`, for which the Percent Effect turned out to be 3.07%.

On to `CN(C)CCN(C)C(=O)c1cn(CC2CCCCC2)nn1`, for which the Percent Effect came out at 10.7%.

Take `COCc1ncc(CN2CCC3(CCC(=O)N(CC(C)O)C3)CC2)cn1` (stereo not given): the Percent Effect was -3.44%.

For `COCC1CCN(C(C(=O)O)c2c(F)cccc2OC(C)C)CC1` (stereo not given), the Percent Effect came out at 5.46%.

On to `COc1cccc(F)c1C(C)NC(=O)NCc1cnc(C)s1` (stereo not given), for which the Percent Effect worked out at 10.2%.

As for `CCCc1ccc(CN2CCC3(CCC(=O)N(CCCOC)C3)CC2)o1`, the Percent Effect is 4.14%.

Turning to `Cc1ccc(C(=O)N2[C@@H]3CC[C@H]2CN(C)C(=O)C3)c(=O)[nH]1`, the Percent Effect was determined as 8.78%.

In the case of `O=C(c1nc(=O)[nH]c2ccccc12)N1CCCC(CC2CC2)(C(=O)O)C1` (stereo not given), the Percent Effect is -0.821%.

Regarding `COCC(C)NC(=O)c1sccc1-n1cnnn1` (stereo not given), the Percent Effect came out at 15.6%.

With `CC(=O)NCC1CCCN(C(=O)Cc2c(C)noc2C)C1` (stereo not given), the Percent Effect was -3.15%.

On to `CC(C)CN(CC(F)(F)F)S(=O)(=O)c1cc(C(N)=O)n(C)c1`, for which the Percent Effect is -3.17%.

As to `Cc1cc(-c2cnc(N3CCN(C)CC3)nc2C(C)C)on1`, the Percent Effect stood at 16.2%.

For `NC(=O)C1Cc2ccccc2CN1CCC(=O)N1CCc2ccccc21` (stereo not given), the Percent Effect is -3.92%.

In the case of `Cc1nnc(-c2cccc(C#N)c2)n1C1CCCN(C(C)C)C1=O` (stereo not given), the Percent Effect was 4.62%.

In the case of `c1ccc(CCN2CCN(C3CCOC4(CCOCC4)C3)CC2)nc1` (stereo not given), the Percent Effect is -2.83%.

In the case of `COc1ccc(C(=O)N2C[C@@H](O)[C@H](NCc3ncccc3C)C2)cc1`, the Percent Effect is -3.45%.

Regarding `O=C(COCc1ccccc1)NCc1ccc(O)c(F)c1`, the Percent Effect was 8.21%.

Regarding `COc1cc(CNC(=O)COC2CCCC2)ccc1O`, the Percent Effect came out at 3.23%.

As for `CN(Cc1n[nH]c2c1CCCCC2)C(=O)c1cc(-c2cccn2C)n[nH]1`, the Percent Effect came to 12.8%.

For `O=C(NCCn1ccnc1-c1cc2n(n1)CCNC2)c1ccc(F)cc1`, the Percent Effect was 1.27%.

Take `NC(=O)COc1cccc(Cn2cc(Br)cn2)c1`: the Percent Effect was found to be 3.8%.

As to `CCN(C(=O)CN1CCCC1c1c(C)nn(C)c1OC)C1CC1` (stereo not given), the Percent Effect turned out to be 3.98%.

As to `CN(C)CC1(O)CCCN(C(=O)Cn2ccc3ccccc32)CC1` (stereo not given), the Percent Effect is -8.54%.

`Cc1cc(CC(=O)NC2CCCN(Cc3ccccc3)C2=O)n[nH]1` (stereo not given): the Percent Effect amounted to 9.56%.

For the compound `CC(c1ccc(F)cc1F)N1CCN(CCC(=O)NC(N)=O)CC1` (stereo not given), the Percent Effect is -3.39%.
